# Shown are actives, neighbours in structure and some others; about 6.8% of the full set was active somewhere.
# T cruzi growth-1 – inhibitors of T. cruzi proliferation; T. cruzi beta-gal in NIH3T3, GalScreen luminescence, 90 h; inhibition, % at 8.34 µM; 5.9% of 77,000 active; AID 624255;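 active = mean inhibition above about 93%, with at least 55% of replicates each passing it, limit read from the data, passing the limit was not always enough; inconclusive = only one of those two conditions holds; inactive = neither condition holds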
# Pf Dd2 inh – blocks growth of Plasmodium falciparum Dd2 parasites | AID 1159554 | P. falciparum Dd2 growth, SYBR Green, 72 h; active compounds read low | 2.3% of 94,000 active | activity change, % at 10 µM; in the data active = activity change below about -80%; inconclusive = no clear call, values can overlap the other calls
# C diff HTS – blocks growth of Clostridium difficile | 0.25% of 86,000 active | growth activity, negative = inhibition, % at 16 µg/mL (by protocol) | Clostridium difficile clinical isolate growth, OD600, 24 h; active compounds read low;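 active = mean growth activity at or below -80% and every replicate also at or below -80%; inconclusive = mean at or below -80% but some replicate above -80%; inactive = mean growth activity above -80%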;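 also: 0% = DMSO wells and -100% = levofloxacin 16 µg/mL wells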
# T cruzi growth-2 – Trypanosoma cruzi proliferation inhibition. inhibition, % at 8.35 µM. 72% of 5,600 active. shares compounds with T cruzi growth-1. T. cruzi beta-gal in NIH3T3, GalScreen luminescence, 90 h;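 active = mean replicate inhibition above about 95% and at least 55% of replicates individually reaching it, limit read from the data; inconclusive = only one of the two criteria is met; inactive = neither criterion is met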
# T cruzi growth-3 – blocks T. cruzi growth in NIH3T3 host cells | shares compounds with T cruzi growth-1 | T. cruzi beta-gal in NIH3T3, GalScreen luminescence, 90 h | inhibition, % at 2.09 µM | 21% of 5,600 active | AID 651740;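 active = mean inhibition above about 95%, with at least 55% of replicates also reaching it, limit read from the data; inconclusive = meets just one of the two conditions; inactive = meets neither condition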;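 also: plate controls were neutral control median for no effect and positive control median for full effect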
# NIH3T3 tox – NIH/3T3 (mouse) viability loss | shares compounds with T cruzi growth-1 | NIH/3T3 viability, CellTiter-Glo ATP luminescence, 90 h | cytotoxicity (signal decrease), % at 8.35 µM | 14% of 5,600 active;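 active = mean signal decrease across replicates above about 35% based on untreated-well scatter, with enough replicates individually passing, limit read from the data; inconclusive = no rule stated though some were filed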;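 also: 0% = median of neutral control wells and 100% = median of positive control wells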
# NIH3T3 tox 2 – cytotoxicity in mouse NIH/3T3 fibroblasts; AID 651744; NIH/3T3 viability, CellTiter-Glo ATP luminescence, 90 h; 56% of 5,600 active; inhibition, % at 24.9 µM; shares compounds with T cruzi growth-1;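 active = mean loss of cell viability signal at or above a set limit, and enough replicates individually reaching it; inconclusive = meets only the mean limit or only the replicate share; inactive = meets neither condition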;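 also: 0% = median of neutral control wells and 100% = median of positive control wells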
# * = called active by the depositor; ? = inconclusive; / = no result shown.
SMILES,T cruzi growth-1,Pf Dd2 inh,C diff HTS,T cruzi growth-2,T cruzi growth-3,NIH3T3 tox,NIH3T3 tox 2
C[C@@H]1CN([C@H](C)CO)C(=O)Cc2cc(N(C)C)ccc2O[C@H]1CN(C)C(=O)Nc1cccc2ccccc12,-19.0,-24.6,-0.4,/,/,/,/
Cc1noc(C)c1NC(=O)N[C@H]1CC[C@H](CC(=O)Nc2ccccc2)O[C@H]1CO,/,/,-2.2,/,/,/,/
C[C@@H]1CCCCO[C@@H](CN(C)S(=O)(=O)c2ccc(Cl)cc2)[C@@H](C)CN([C@H](C)CO)C(=O)c2cc(NS(=O)(=O)c3ccc(Cl)cc3)ccc2O1,73.5,-23.8,9.0,/,/,/,/
N#Cc1ccc(-c2ccc([C@@H]3[C@@H]4CN(Cc5cocn5)C[C@H]3N4)cc2)cc1,/,?,11.1,/,/,/,/
Cc1ccc(S(=O)(=O)Nc2ccc3c(c2)C(=O)N([C@H](C)CO)C[C@@H](C)[C@@H](CN(C)S(=O)(=O)c2ccc(F)cc2)OCCCC[C@H](C)O3)cc1,/,-55.5,-2.5,/,/,/,/
C[C@@H]1CCCCO[C@H](CN(C)S(=O)(=O)c2ccccc2)[C@@H](C)CN([C@H](C)CO)C(=O)c2cc(NS(=O)(=O)c3cccs3)ccc2O1,20.7,/,5.7,/,/,/,/
C[C@H](CO)N1C[C@H](C)[C@H](CN(C)Cc2ccncc2)Oc2cc(C3=CCCC3)ccc2S1(=O)=O,107.9*,-29.0,0.3,96.9*,88.4,20.6,43.5*
COCC(=O)N[C@H]1CC[C@@H](CC(=O)NCc2ccc(Cl)cc2)O[C@@H]1CO,-39.4,1.2,4.1,/,/,/,/
Cc1noc(C)c1NC(=O)Nc1ccc2c(c1)C(=O)N([C@H](C)CO)C[C@@H](C)[C@H](CN(C)C)OCCCC[C@H](C)O2,12.0,14.6,-1.9,/,/,/,/
O=C(C[C@@H]1CC[C@H]2[C@@H](COC[C@H](O)CN2Cc2cccc(C(F)(F)F)c2)O1)NCc1ccc(Cl)cc1,125.2*,-21.2,71.6,110.3*,22.0,2.5,27.9*
CO[C@@H]1CN(C)C(=O)c2ccc(NC(C)=O)cc2OC[C@@H](C)N(Cc2cccnc2)C[C@H]1C,/,-35.3,-3.2,/,/,/,/
C[C@H](CO)N1C[C@H](C)[C@H](CN(C)Cc2ccc(Oc3ccccc3)cc2)Oc2c(NC(=O)NC3CCCCC3)cccc2C1=O,?,5.9,15.8,99.8*,104.9*,?,51.5*
O=C(Nc1ccc2c(c1)OCO2)N[C@@H]1CC[C@@H](CC(=O)N2CCN(c3ccccc3)CC2)O[C@@H]1CO,47.6,-5.8,0.3,/,/,/,/
COc1ccc2c3c([nH]c2c1)[C@@H](CO)N(C(C)=O)CC31CCN(C(=O)c2cccc(F)c2)CC1,/,-26.1,3.7,/,/,/,/
Cc1ccc(S(=O)(=O)N(C)C[C@H]2OCCCC[C@@H](C)Oc3ccc(NS(=O)(=O)c4ccc(Cl)cc4)cc3C(=O)N([C@@H](C)CO)C[C@H]2C)cc1,?,-48.8,7.7,102.5*,116.1*,-33.5,-15.8
O=C(Nc1ccc(Cl)cc1)N[C@H]1CC[C@@H](CCNC(=O)c2ccccc2F)O[C@H]1CO,36.2,-2.9,1.0,/,/,/,/
N#Cc1ccc(-c2ccc3c(c2)[C@@H]2[C@@H](CCN2Cc2ccc4c(c2)OCO4)[C@@H](CO)N3)cc1,101.2*,-63.1,-101.8*,105.1*,102.1*,29.9,105.9*
COc1ccc2c3c(n(C)c2c1)[C@H](CO)N(C(=O)c1ccncc1)CC31CCN(S(C)(=O)=O)CC1,/,14.8,3.0,/,/,/,/
COc1ccc2c3c(n(C)c2c1)[C@@H](CO)N(C(=O)Nc1ccc(F)cc1)CC31CN(CC2CCOCC2)C1,/,-61.0,-3.7,/,/,/,/
C[C@@H]1CN([C@H](C)CO)C(=O)c2ccccc2-c2ccccc2CO[C@@H]1CN(C)S(=O)(=O)c1cn(C)cn1,23.9,-12.8,3.9,/,/,/,/
Cc1noc(C)c1NC(=O)N[C@H]1CC[C@@H](CC(=O)NCCCN(C)C)O[C@@H]1CO,?,-4.0,/,31.8,-53.7,15.2,-11.4
COc1ccc(S(=O)(=O)N(C)C[C@@H]2OCCCC[C@@H](C)Oc3ccc(NC(=O)NC4CCCCC4)cc3C(=O)N([C@@H](C)CO)C[C@@H]2C)cc1,85.5,?,8.9,/,/,/,/
C[C@H](CO)N1C[C@H](C)[C@H](CN(C)Cc2cccc(C(F)(F)F)c2)Oc2ncc(/C=C/c3ccccc3)cc2C1=O,116.3*,-51.0,18.3,104.7*,112.0*,-18.7,80.1*
C[C@@H]1CCCCO[C@H](CN(C)Cc2ccc3c(c2)OCO3)[C@H](C)CN([C@H](C)CO)C(=O)c2cc(NC(=O)c3ccccc3)ccc2O1,/,-69.7,-5.6,/,/,/,/
N#C[C@@H]1[C@H](c2ccccc2-c2ccccc2)[C@@H](CO)N1C(=O)Cc1cccnc1,/,-52.8,-4.3,/,/,/,/
SMILES,T cruzi growth-1,Pf Dd2 inh,C diff HTS,T cruzi growth-2,T cruzi growth-3,NIH3T3 tox,NIH3T3 tox 2
CCCN(C)C[C@H]1Oc2cc(C#Cc3ccccc3)ccc2S(=O)(=O)N([C@@H](C)CO)C[C@H]1C,60.5,-58.9,0.2,/,/,/,/
C[C@H](CO)N1C[C@H](C)[C@@H](CN(C)Cc2ccc(-c3ccccc3)cc2)Oc2ncc(C#CCN(C)C)cc2C1=O,?,/,-5.1,108.0*,81.7,33.1,103.6*
C[C@@H]1CN([C@H](C)CO)C(=O)c2ccccc2-c2ccccc2CO[C@@H]1CN(C)S(=O)(=O)c1ccc(C(F)(F)F)cc1,82.9,-4.2,2.1,/,/,/,/
C/C=C/c1ccc2c(c1)O[C@H](CN(C)C(=O)C1CC1)[C@H](C)CN([C@H](C)CO)S2(=O)=O,-131.6,-14.4,-1.8,/,/,/,/
C[C@@H]1CN([C@H](C)CO)C(=O)c2cc(NS(=O)(=O)c3ccc(F)cc3)ccc2O[C@@H](C)CCCCO[C@@H]1CN(C)S(=O)(=O)c1ccc(F)cc1,107.2*,-72.6,4.2,103.0*,71.5,-13.5,2.1
COc1ccccc1CNC(=O)C[C@H]1C[C@@H]2c3cc(NC(=O)CN(C)C)ccc3O[C@@H]2[C@H](CO)O1,68.5,33.5,/,/,/,/,/
C[C@@H]1CN([C@@H](C)CO)S(=O)(=O)c2ccc(C#CC3CC3)cc2O[C@@H]1CN(C)Cc1ccccc1F,77.4,-2.9,28.2,/,/,/,/
Cc1ccccc1-c1ccc([C@@H]2[C@@H](CO)N3CCCCN(S(=O)(=O)c4ccc(F)cc4)C[C@H]23)cc1,78.2,-13.0,16.3,/,/,/,/
COc1ccc(NC(=O)N(C)C[C@@H]2Oc3c(NC(=O)Nc4ccccc4)cccc3C(=O)N([C@@H](C)CO)C[C@H]2C)cc1,19.4,-24.6,-5.8,/,/,/,/
CC(C)C#Cc1ccc([C@H]2[C@@H](CO)N(C(=O)C3CCOCC3)[C@H]2C#N)cc1,98.1*,-21.4,0.0,106.0*,93.5,-8.1,-4.9
CN(C[C@@H]1[C@H](c2ccccc2)[C@H](CO)N1C(=O)C1CC1)C(=O)c1ccccn1,12.7,-4.5,-1.2,/,/,/,/

# Screening results: PubChem, Broad Institute
